From PubChem BioAssay AID1159580 (chemical genetic matrix, 2015)
The campaign covered roughly 5,500 compounds. About 2,000 (36%) were called active. Another 18% or so got no clear call; they are omitted. Rule as the data show it: active = normalized growth mostly below about 0.91 (no sharp cut-off); inconclusive = no clear call, values can overlap the other calls; inactive = mostly above about 0.92. This is one part of the list.

Test: chemical genetic growth profiling, strain panel (AID 1159580);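 also: tested at 20 µM; growth read once vehicle control cultures reached saturation at 30 °C; 1 = growth at the plate median or of vehicle wells; lower values mean less growth of the strain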
Conditions: growth OD

Measured: normalized growth

C1CNCCN1
inactive: S. cerevisiae deletion strains, locus YJR066W, strain TOR1, stronger effect = lower value 0.957 | S. cerevisiae deletion strains, locus YJR075W, strain HOC1, stronger effect = lower value 1.02 | S. cerevisiae deletion strains, locus YKL009W, strain mrt4, stronger effect = lower value 0.989 | S. cerevisiae deletion strains, locus YKL068W, stronger effect = lower value 0.999 | S. cerevisiae deletion strains, locus YKL085W, strain MDH1 (second series), stronger effect = lower value 1.01 | S. cerevisiae deletion strains, locus YKL085W, strain MDH1, stronger effect = lower value 1.01 | S. cerevisiae deletion strains, locus YKL160W, strain elf1, stronger effect = lower value 1.02 | S. cerevisiae deletion strains, locus YKL190W, strain CNB1, stronger effect = lower value 1 | S. cerevisiae deletion strains, locus YKR001C, strain vps1, stronger effect = lower value 1 | S. cerevisiae deletion strains, locus YKR026C, strain gcn3, stronger effect = lower value 1.01 | S. cerevisiae deletion strains, locus YKR091W, strain srl3, stronger effect = lower value 1.01 | S. cerevisiae deletion strains, locus YLL001W, strain dnm1, stronger effect = lower value 1.02 | S. cerevisiae deletion strains, locus YLL026W, stronger effect = lower value 1.01 | S. cerevisiae deletion strains, locus YLL041C, strain sdh2, stronger effect = lower value 1.02 | S. cerevisiae deletion strains, locus YLR027C, strain aat2, stronger effect = lower value 1.01 | S. cerevisiae deletion strains, locus YLR039C, strain RIC1, stronger effect = lower value 1.01 | S. cerevisiae deletion strains, locus YLR058C, strain SHM2, stronger effect = lower value 1.01 | S. cerevisiae deletion strains, locus YLR102C, strain apc9, stronger effect = lower value 0.994 | S. cerevisiae deletion strains, locus YLR113W, strain HOG1, stronger effect = lower value 1.02 | S. cerevisiae deletion strains, locus YLR221C, strain rsa3, stronger effect = lower value 1.01 | S. cerevisiae deletion strains, locus YLR258W, strain gsy2, stronger effect = lower value 1.01 | S. cerevisiae deletion strains, locus YLR262C, strain YPT6 (second series), stronger effect = lower value 1.03 | S. cerevisiae deletion strains, locus YLR262C, strain YPT6, stronger effect = lower value 1.02 | S. cerevisiae deletion strains, locus YLR268W, strain sec22, stronger effect = lower value 0.987 | S. cerevisiae deletion strains, locus YLR320W, strain mms22, stronger effect = lower value 1.02 | S. cerevisiae deletion strains, locus YLR330W, strain CHS5, stronger effect = lower value 1.01 | S. cerevisiae deletion strains, locus YLR342W, strain FKS1 (second series), stronger effect = lower value 1.02 | S. cerevisiae deletion strains, locus YLR342W, strain FKS1, stronger effect = lower value 1.02 | S. cerevisiae deletion strains, locus YLR357W, strain rsc2, stronger effect = lower value 1.02 | S. cerevisiae deletion strains, locus YLR370C, strain arc18, stronger effect = lower value 1.02 | S. cerevisiae deletion strains, locus YLR371W, strain rom2, stronger effect = lower value 0.997 | S. cerevisiae deletion strains, locus YLR384C, strain iki3, stronger effect = lower value 1.01 | S. cerevisiae deletion strains, locus YLR418C, strain cdc73, stronger effect = lower value 0.994 | S. cerevisiae deletion strains, locus YML016C, strain PPZ1, stronger effect = lower value 1.02 | S. cerevisiae deletion strains, locus YML032C, strain rad52, stronger effect = lower value 0.989 | S. cerevisiae deletion strains, locus YML120C, strain ndi1, stronger effect = lower value 1 | S. cerevisiae deletion strains, locus YML124C, strain tub3, stronger effect = lower value 0.999 | S. cerevisiae deletion strains, locus YMR058W, strain fet3, stronger effect = lower value 1.02 | S. cerevisiae deletion strains, locus YMR078C, strain ctf18, stronger effect = lower value 1 | S. cerevisiae deletion strains, locus YMR125W, strain sto1, stronger effect = lower value 1.03 | S. cerevisiae deletion strains, locus YMR129W, stronger effect = lower value 1.01 | S. cerevisiae deletion strains, locus YMR205C, strain PFK2, stronger effect = lower value 1.03 | S. cerevisiae deletion strains, locus YMR223W, strain ubp8, stronger effect = lower value 0.987 | S. cerevisiae deletion strains, locus YMR231W, strain pep5, stronger effect = lower value 1.02 | S. cerevisiae deletion strains, locus YMR263W, strain SAP30, stronger effect = lower value 1.01 | S. cerevisiae deletion strains, locus YMR307W, strain GAS1, stronger effect = lower value 1.04 | S. cerevisiae deletion strains, locus YNL067W, strain RPL9B, stronger effect = lower value 1.02 | S. cerevisiae deletion strains, locus YNL071W, strain lat1, stronger effect = lower value 1.01 | S. cerevisiae deletion strains, locus YNL128W, strain TEP1, stronger effect = lower value 1.01 | S. cerevisiae deletion strains, locus YNL153C, strain GIM3, stronger effect = lower value 1.02 | S. cerevisiae deletion strains, locus YNL183C, strain NPR1, stronger effect = lower value 0.975 | S. cerevisiae deletion strains, locus YNL209W, strain ssb2, stronger effect = lower value 1.02 | S. cerevisiae deletion strains, locus YNL233W, strain BNI4, stronger effect = lower value 1.01 | S. cerevisiae deletion strains, locus YNL248C, strain rpa49, stronger effect = lower value 1.01 | S. cerevisiae deletion strains, locus YNL250W, strain rad50, stronger effect = lower value 0.993 | S. cerevisiae deletion strains, locus YNL271C, strain bni1, stronger effect = lower value 1 | S. cerevisiae deletion strains, locus YNL298W, strain CLA4, stronger effect = lower value 0.985 | S. cerevisiae deletion strains, locus YNL307C, strain MCK1, stronger effect = lower value 0.996 | S. cerevisiae deletion strains, locus YNL322C, strain KRE1 (second series), stronger effect = lower value 1.02 | S. cerevisiae deletion strains, locus YNL322C, strain KRE1, stronger effect = lower value 1.01 | S. cerevisiae deletion strains, locus YNR049C, strain mso1, stronger effect = lower value 1.01 | S. cerevisiae deletion strains, locus YNR052C, strain pop2, stronger effect = lower value 1.01 | S. cerevisiae deletion strains, locus YOL006C, strain TOP1, stronger effect = lower value 1.06 | S. cerevisiae deletion strains, locus YOL012C, strain htz1 1.02 | S. cerevisiae deletion strains, locus YOL147C, strain pex11, stronger effect = lower value 0.985 | S. cerevisiae deletion strains, locus YOR001W, strain rrp6, stronger effect = lower value 1.01 | S. cerevisiae deletion strains, locus YOR061W, strain CKA2, stronger effect = lower value 1.01 | S. cerevisiae deletion strains, locus YOR069W, strain VPS5, stronger effect = lower value 1 | S. cerevisiae deletion strains, locus YOR070C, strain gyp1, stronger effect = lower value 1.03 | S. cerevisiae deletion strains, locus YOR080W, strain dia2, stronger effect = lower value 1.02 | S. cerevisiae deletion strains, locus YOR083W, strain WHI5, stronger effect = lower value 1.02 | S. cerevisiae deletion strains, locus YOR106W, strain vam3, stronger effect = lower value 1.02 | S. cerevisiae deletion strains, locus YOR136W, strain idh2, stronger effect = lower value 0.99 | S. cerevisiae deletion strains, locus YOR144C, strain elg1, stronger effect = lower value 1 | S. cerevisiae deletion strains, locus YOR184W, strain ser1, stronger effect = lower value 0.981 | S. cerevisiae deletion strains, locus YOR231W, strain MKK1, stronger effect = lower value 1.01 | S. cerevisiae deletion strains, locus YOR265W, strain rbl2, stronger effect = lower value 1.01 | S. cerevisiae deletion strains, locus YOR270C, strain vph1, stronger effect = lower value 1.01 | S. cerevisiae deletion strains, locus YOR290C, strain snf2, stronger effect = lower value 0.996 | S. cerevisiae deletion strains, locus YOR316C, strain cot1, stronger effect = lower value 0.997 | S. cerevisiae deletion strains, locus YPL051W, strain arl3, stronger effect = lower value 1.01 | S. cerevisiae deletion strains, locus YPL055C, strain LGE1, stronger effect = lower value 1.03 | S. cerevisiae deletion strains, locus YPL078C, strain atp4, stronger effect = lower value 1.01 | S. cerevisiae deletion strains, locus YPL106C, strain sse1, stronger effect = lower value 1.01 | S. cerevisiae deletion strains, locus YPL240C, strain hsp82, stronger effect = lower value 1.03 | S. cerevisiae deletion strains, locus YPL256C, strain CLN2, stronger effect = lower value 0.996 | S. cerevisiae deletion strains, locus YPR119W, strain clb2, stronger effect = lower value 0.985 | S. cerevisiae deletion strains, locus YPR141C, strain kar3, stronger effect = lower value 0.992 | S. cerevisiae deletion strains, locus YPR163C, strain tif3, stronger effect = lower value 0.997 | S. cerevisiae deletion strains, locus YPR167C, strain met16, stronger effect = lower value 0.985 | S. cerevisiae deletion strains, strain wtn01, stronger effect = lower value 0.993 | S. cerevisiae strains, strain wild type, stronger effect = lower value 0.999
